Test in all cases: NCI-60 one-dose screen, 48 h (100 = growth as untreated, 0 = no growth, -100 = all killed)
What all share (details): 10 µM

Test [1] deals with HCT-15 colon.
For test [2], the system named is HT29 colon.
The subject of test [3] is SNB-75 CNS.
The subject of test [4] is SNB-19 CNS.
The test system of test [5] is U251 CNS.
Test [6] deals with PC-3 prostate.
In test [7] the test system is SK-MEL-5 melanoma.
In test [8] the test system is UACC-62 melanoma.
Test [9] has as its system LOX IMVI melanoma.
The test system of test [10] is SK-MEL-28 melanoma.
In test [11] the test system is SK-MEL-2 melanoma.
The subject of test [12] is EKVX NSCLC.
Test [13] relates to SN12C renal.
For test [14], the system named is TK-10 renal.
In test [15] the test system is ACHN renal.
Test [16] has as its system CAKI-1 renal.
The test system of test [17] is A498 renal.
Test [18] deals with CCRF-CEM leukemia.
The test system of test [19] is MOLT-4 leukemia.
In test [20] the test system is UO-31 renal.

The panel holds about 83,000 compounds, 20% with a hit somewhere; the sample as a whole holds those more often.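 In brief: 96-well plates, 48 h treatment, single concentration, percent growth endpoint.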 A number with no mark means an inactive call. Calls of active or inactive are those of the source. Rule for the calls: active = growth percent below 10; inactive = the rest.

Take `Cc1ccc(-c2cc(-c3cc4ccccc4nc3Cl)[nH]c(=O)n2)cc1`: the growth in test [1] is -39.8% (active); in [2], -15.9% (active); in test [3], -17.2% (active); in test [4], 3.61% (active); in test [5], -23.5% (active); in test [6], 20.7%. Also, the growth in [7] was 18.1%; in [8], 19.3%; in [9], -82.4% (active); in test [10] it was 43.3%; in test [11], 41%; in test [12] it was 27.4%. Moreover, the growth in test [13] was 0.368% (active); in test [14], 26.3%; in [15], 38.6%; in test [16], 24.8%; in test [17], 57.3%; in test [18], -30.1% (active). The growth in test [19] was -21.6% (active).

In the case of `Cc1ccc(-c2cc(-c3cc4ccccc4nc3Cl)[nH]c(=S)n2)cc1`, the growth in [1] was 30.2%; in test [2], 43.3%; in test [3], 66.2%; in test [4] it was 71.1%; in [5] it was 71.8%; in [6], 53.1%. The growth in [7] was -11% (active); in test [8], 21.5%; in test [9], 53.6%; in [10], 47.4%; in [11], 11.8%; in [12], 50%. Moreover, the growth in [13] was 63.8%; in test [14], 107%; in test [15] it was 46.5%; in test [16], 61.5%; in test [17], 79.5%; in test [18], 33.2%. The growth in [19] is 17.5%.

As for `Cc1ccc(C(=O)Nc2ccc(-n3c(C)nc4c(cnn4-c4ccccc4)c3=O)cc2)cc1`, the growth in test [1] was 75.3%; in test [2], 71.2%; in test [3], 82.8%; in test [4], 82.1%; in test [5] it was 90%; in test [6] it was 71.6%. Besides, the growth is 7.05% (active) in [7]; 60.8% in [8]; 67.2% in test [9]; 80.7% in test [10]; 78.3% in test [11]; 30.5% in [12]. Also, the growth in test [13] was 73.3%; in test [14] it was 82.3%; in test [15], 61.8%; in [16] it was 72.4%; in test [17] it was 87.3%; in test [18] it was 46.3%. The growth in test [19] was 34.3%.

For the compound `O=C(O)CCCCCCCCCCN1C(=O)/C(=C/c2cnc(-c3ccccc3)s2)SC1=S`, the growth is 80.7% in test [1]; 126% in test [2]; 124% in test [3]; 100% in test [4]; 59.5% in test [5]; 95% in test [6]. The growth in test [7] is 93.1%; in [8] it was 76.4%; in [9], 32.1%; in test [10], 97.4%; in [11], 93.2%; in test [12], 52.8%. Further, the growth in test [13] is 30.1%; in test [20], 77.5%; in test [14], 150%; in test [15], 70.3%; in [16], 61.6%; in [17], 99.8%. In addition, in test [19], the growth is 39.1%.

On to `C/C(=C\CC/C=C(\C)CC/C=C(\C)CC[C@@H](O)C(C)(C)O)CC/C=C(\C)CC[C@@H](O)C(C)(C)O`, for which the growth in [1] is 21.1%; in test [2], -67% (active); in test [3], 70.2%; in test [4], 61.4%; in test [5], 33.2%; in test [6], 7.84% (active). Also, the growth in [7] is -16.3% (active); in test [8], 46.2%; in test [9], 28.7%; in test [10], 38%; in [11], 52.1%; in test [12] it was 34.5%. Besides, the growth was 12% in test [13]; 30.5% in [20]; 64.6% in test [14]; 37.5% in [15]; 47.4% in test [16]; 73.6% in test [17]. In addition, the growth in test [19] was 0.465% (active).

As for `COc1ccc2nc(Cl)c(-c3cc(-c4ccccc4)nc(=O)[nH]3)cc2c1`, the growth in [1] is 0.676% (active); in test [2], 32.2%; in [3], 70.1%; in test [4], 31.5%; in [5], 12.6%; in test [6], 48.8%. In addition, the growth was 74.2% in test [7]; 66.8% in test [8]; -46.4% (active) in [9]; 97.7% in test [10]; 93.3% in test [11]; 73.3% in [12]. The growth in test [13] is 42.9%; in test [14], 96.9%; in [15], 79%; in test [16], 74.2%; in test [17], 104%; in test [18], 16.4%. The growth in test [19] is -11.4% (active).

With `O=c1nc(-c2ccccc2)cc(-c2cc3ccccc3nc2Cl)[nH]1`, the growth is -64.1% (active) in [1]; -42.5% (active) in [2]; 26.5% in test [3]; 13% in [4]; -72.7% (active) in test [5]; 31.8% in [6]. For the same compound, the growth in test [7] is 62.2%; in test [8] it was 35.1%; in test [9], -87.7% (active); in test [10] it was 71.5%; in test [11], 82.8%; in [12], 61.6%. Also, the growth in test [13] was 20.7%; in test [14], 87.7%; in test [15], 39.1%; in [16] it was 56.6%; in [17] it was 104%; in [18], -29.3% (active). The growth in test [19] was -18.7% (active).

Regarding `N#Cc1c(NC(=O)c2ccc(C(F)(F)F)c(Cl)c2)sc2c1CCC(=O)C2`, the growth in test [1] was -62.3% (active); in [2], -25.8% (active); in [3], -37.7% (active); in test [4], -55.3% (active); in [5], -84.7% (active); in [6], -10.2% (active). Also, the growth is -98.8% (active) in test [7]; -78.9% (active) in test [8]; -52.6% (active) in [9]; -83.4% (active) in test [10]; -9.04% (active) in test [11]; -79.9% (active) in test [12]. Moreover, the growth in [20] was -98.8% (active); in test [14], 16%; in test [15] it was -96.5% (active); in test [16], -72% (active); in [17], 74.1%; in [18], 5.53% (active). The growth in test [19] was -6.19% (active).

These data come from PubChem BioAssay (NCI).
